Records with an inconclusive call do not appear. A number with no mark means an inactive call. Activity calls are given as the source filed them. Calls come from the whole dose curve; as a rule, active = well fitted cell-killing curve with a large enough effect; inconclusive = small, poorly fitted or top-dose-only effect, or effect the other way; inactive = no such curve, though single readings can be large or run the other way.
assay: Quantitative High-Throughput drug screen in 47 multiple myeloma cell lines against the NCATS MIPE library collection: KMS28PE_JCRB cell viability assay (AID 1918983); settings: KMS28PE multiple myeloma viability, CellTiter-Glo ATP, 48 h; series mostly up to 45.8 µM; note: nearly all actives have a fitted effect of over 35% in size
Outline: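 Myeloma cells (500/well) treated with MIPE 4.0 compounds for 48 h at 37 °C, 5% CO2. Viability read as ATP via CellTiter-Glo luminescence after 5 min at RT; DMSO-only wells = 100%, media-only = 0% viability.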
Potency is the fitted concentration of half-maximal effect.

SMILES	Potency	viability, % of DMSO control
Cc1cc(O)c2c(c1)C(=O)c1cccc(O)c1C2=O	inactive	
CCC(C(=O)O)C1CCC(C)C(C(C)C(O)C(C)C(=O)C(CC)C2OC3(C=CC(O)[C@@]4(CC[C@](C)(C5CC[C@@](O)(CC)C(C)O5)O4)O3)C(C)CC2C)O1 (some centres undefined)	16.6 µM (active)	
CC(=O)[C@]1(O)Cc2c(O)c3c(c(O)c2[C@@H](O[C@H]2C[C@H](N)[C@@H](O)[C@H](C)O2)C1)C(=O)c1ccccc1C3=O	0.187 µM (active)	
COc1cc(C=CC(=O)CC(=O)C=Cc2ccc(O)c(OC)c2)ccc1O	17.1 µM (active)	
CN(CC(=O)N(Cc1ccc(C2CCCCC2)cc1)c1ccc(C(=O)O)c(O)c1)S(=O)(=O)c1c(F)c(F)c(F)c(F)c1F	29.6 µM (active)	
CC(C)(C)[C@H](NC(=O)c1ccc(N)c(Cl)c1)C(=O)N1CCC[C@@H]1C(=O)N[C@H](C#N)CC(=O)O		131% [at 3.51 µM]
Cn1cnc(=N)c2[nH]cnc21	0.105 µM (active)	
COc1ccc2c(c1OC)C(=O)OC2[C@H]1c2c(cc3c(c2OC)OCO3)CCN1C (some centres undefined)	0.0526 µM (active)	
C[C@@H]1CC[C@@]2(OC1)OC1CC3C4CC=C5CC(O)CCC5(C)C4CCC3(C)C1[C@@H]2C (some centres undefined)	inactive	
C#C[C@]1(O)CC[C@@H]2[C@@H]3CCC4=CC(=O)CC[C@@H]4[C@H]3CC[C@@]21CC	inactive	
COc1ccc(S(=O)(=O)Nc2cccnc2Nc2ccc(O)cc2)cc1	0.105 µM (active)	
C=C(C)[C@@H]1CC[C@]2(C(=O)O)CC[C@]3(C)[C@H](CC[C@@H]4[C@@]5(C)CC[C@H](O)C(C)(C)[C@@H]5CC[C@]43C)[C@@H]12	3.72 µM (active)	
CC(=O)OCC(=O)[C@@]1(O)CC[C@H]2[C@@H]3CCC4=CC(=O)CC[C@]4(C)[C@@H]3C(=O)C[C@@]21C	inactive	
CC(=O)SCC(Cc1ccccc1)C(=O)NCC(=O)OCc1ccccc1 (centres undefined)	7.43 µM (active)	
C[C@H](CCC(=O)O)[C@H]1CC[C@H]2[C@@H]3[C@H](O)C[C@@H]4C[C@H](O)CC[C@]4(C)[C@@H]3CC[C@]12C	inactive	
CCOc1cc2ncc(C#N)c(Nc3ccc(OCc4ccccn4)c(Cl)c3)c2cc1NC(=O)C=CCN(C)C	13.2 µM (active)	
c1cc(CN2CCCNCCNCCCNCC2)ccc1CN1CCCNCCNCCCNCC1	inactive	
C=CC(=O)N1CCc2ccc(-n3c(=O)ccc4cnc5ccc(-c6cnn(C)c6)cc5c43)cc21	4.69 µM (active)	
NC[C@H]1O[C@H](O[C@H]2[C@@H](O)[C@@H](O[C@H]3O[C@H](CO)[C@@H](O)[C@H](N)[C@@H]3O)[C@H](N)C[C@@H]2N)[C@H](N)C[C@H]1O	inactive	
N#CNC(=NCCCCCCOc1ccc(Cl)cc1)Nc1ccncc1	0.132 µM (active)	

SMILES	Potency	viability, % of DMSO control
C[C@H]1COc2c(N3CCN(C)CC3)c(F)cc3c(=O)c(C(=O)O)cn1c23	inactive	
Oc1cc(-c2nc(-c3ccccc3)[nH]c2-c2ccncc2)ccc1Cl	20.9 µM (active)	
O=c1[nH]c(=O)n([C@H]2C[C@@H](O)[C@@H](CO)O2)cc1C=CBr	inactive	
COC[C@H](NC(=O)c1cnc(C)s1)C(=O)N[C@@H](COC)C(=O)N[C@@H](Cc1ccccc1)C(=O)[C@@]1(C)CO1	0.0662 µM (active)	
CN(C)CCN1C(=O)c2cccc3cc(N)cc(c23)C1=O	16.6 µM (active)	
CCNC(=O)Nc1ccc(-c2nc3c(c(N4CCOC[C@H]4C)n2)CCN(C2COC2)C3)cc1	0.833 µM (active)	
COC(=O)[C@H](CCCN=C(N)N)NS(=O)(=O)c1ccc(C)cc1	inactive	
COc1cc([C@@H]2c3cc4c(cc3[C@@H](O[C@@H]3O[C@@H]5CO[C@@H](c6cccs6)O[C@@H]5[C@H](O)[C@@H]3O)[C@H]3COC(=O)[C@H]23)OCO4)cc(OC)c1O	2.64 µM (active)	
CCOC(=O)[C@H](CCc1ccccc1)N[C@@H](C)C(=O)N1[C@@H](C(=O)O)C[C@H]2CCC[C@@H]21	23.5 µM (active)	
CC(C)c1cnn2c(NCc3ccccc3)cc(NCCCCCCN)nc12	14.8 µM (active)	
O=C(CCCCCCC(=O)Nc1cccnc1)NO	4.18 µM (active)	
COc1cc([C@@H]2c3cc4c(cc3[C@H](O)[C@H]3COC(=O)[C@@H]23)OCO4)cc(OC)c1OC	0.148 µM (active)	
O=c1ccn([C@@H]2O[C@H](CO)[C@H](O)[C@@H]2F)c(=O)[nH]1	inactive	
NC(=O)N1CCC(CC(=O)N2CCC([C@H]3c4ncc(Br)cc4CCc4cc(Cl)cc(Br)c43)CC2)CC1	18.7 µM (active)	
CC(C)NC[C@@H](C(=O)N1CCN(c2ncnc3c2[C@H](C)C[C@H]3O)CC1)c1ccc(Cl)cc1	1.48 µM (active)	
C[C@H](NCc1ccc(OCc2cccc(F)c2)cc1)C(N)=O	9.35 µM (active)	
O=C(c1ccc(F)cc1)N1CCC[C@H](c2nc(-c3ccc(F)cc3)no2)C1	inactive	
COc1cccc2c1C(=O)c1c(O)c3c(c(O)c1C2=O)C[C@@](O)(C(=O)CO)C[C@@H]3O[C@H]1C[C@H](N)[C@H](OC2CCCCO2)[C@H](C)O1 (some centres undefined)	2.64 µM (active)	
Nc1nc(N)c2nc(-c3cccc(O)c3)c(-c3cccc(O)c3)nc2n1	26.4 µM (active)	

Source: PubChem BioAssay (NCATS)
